Hits are enriched below; roughly 3.6% of the tested compounds scored in any of these assays.
PTEN del growth: PTEN-deleted cell growth suppression. HCT116 PTEN-null viability, CellTiter-Glo, 60 h; active compounds read low. viability, % at 10 µM. 1.2% of 140,000 active. AID 827;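 active = viability at or below a set limit, 4 SD under the median of all tested compounds, cut at about 3.7% in these data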;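 also: PTEN knockout HCT116 line with beta catenin targeted HCT116 as companion control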
DAT uptake mod: changed human dopamine transporter uptake under cocaine IC80 | 1.3% of 110,000 active | LLC-PK1 hDAT cells, [14C]-dopamine uptake with cocaine IC80; actives deviate in either direction | Q01959 | AID 449768 | B-score at 10 µM;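 active = Z score or B-score, a plate-position-corrected score, falls beyond the plate's 99.7% confidence bounds, in either direction; inactive = both scores lie inside the 99.7% bounds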;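 also: scored against the spread of the other compound wells on the same plate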
Target sequence (Q01959 whole entry, looked up): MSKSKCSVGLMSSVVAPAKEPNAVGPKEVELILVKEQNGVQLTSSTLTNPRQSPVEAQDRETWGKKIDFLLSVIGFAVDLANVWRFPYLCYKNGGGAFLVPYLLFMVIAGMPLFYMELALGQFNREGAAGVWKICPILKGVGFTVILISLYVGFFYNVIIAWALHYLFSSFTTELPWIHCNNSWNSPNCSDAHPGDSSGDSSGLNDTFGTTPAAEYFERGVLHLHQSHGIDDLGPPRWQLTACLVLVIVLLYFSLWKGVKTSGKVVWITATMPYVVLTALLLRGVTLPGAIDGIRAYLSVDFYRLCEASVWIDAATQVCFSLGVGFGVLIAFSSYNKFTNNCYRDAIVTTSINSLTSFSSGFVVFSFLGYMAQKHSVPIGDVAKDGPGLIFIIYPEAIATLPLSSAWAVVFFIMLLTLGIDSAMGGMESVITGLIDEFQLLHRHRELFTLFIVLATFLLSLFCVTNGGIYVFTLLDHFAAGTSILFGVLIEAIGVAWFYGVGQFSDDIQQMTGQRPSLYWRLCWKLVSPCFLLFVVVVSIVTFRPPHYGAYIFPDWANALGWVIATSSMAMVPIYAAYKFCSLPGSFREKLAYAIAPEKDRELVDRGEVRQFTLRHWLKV
WT yeast gro inh: growth inhibition of WT yeast, mitochondrial fusion screen; AID 1362; mitochondrial fusion phenotypic screen, WT strain; inhibition, % at 10 µM; 2.1% of 190,000 active; in the data active = inhibition above about 58%; tested in S. cerevisiae
HCT116 bCat-KO: beta-catenin-lacking colon tumor cell growth suppression. viability, % at 10 µM. HCT116 beta-catenin knockout viability, CellTiter-Glo, 60 h; active compounds read low. 1.5% of 140,000 active. AID 818;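 active = viability at or under a set limit, the compound median less 4 SD, cut at about 6% in these data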;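 also: 0% = Hyamine 1622 control at 20 µM and 100% = untreated cell control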
* marks the source's active call; other numbers are inactive results; . = not tested or not shown.

SMILES	PTEN del growth	DAT uptake mod	WT yeast gro inh	HCT116 bCat-KO
Cc1ccc(NC(=O)CS(=O)CC(=O)Nc2ccc3c(c2)OCO3)cc1Cl (centres undefined)	100.0	-7.55*	-5.5	108.6
CCOc1ccc(N2CC(C(=O)NC(C)C)CC2=O)cc1 (centres undefined)	87.4	0.106	59.8*	95.7
O=c1[nH][nH]c(-c2ccccc2)c1C=Nc1ccccc1	107.7	.	80.4*	97.1
CN1C(=O)c2ccccc2Sc2ccc(NC(=O)N3CCCC3)cc21	98.0	0.517	78.7*	102.1
COCCOC(=O)C1=C(C)NC2=C(C(=O)CCC2)C1c1ccc(N(C)C)cc1 (centres undefined)	.	3.06*	10.5	.
Brc1ccc(-c2nnc3ccc(Nc4ccccc4)nn23)cc1	101.7	.	-6.0	98.1
Cc1onc(-c2ccccc2Cl)c1C(=O)Nc1sc2c(c1C(N)=O)CCC(C)C2 (centres undefined)	38.9	.	68.8*	42.7
COc1ccc(OC)c2[nH]c(=O)c(CCNC(=O)c3ccc4c(c3)OCO4)cc12	.	.	8.7	.
CCNC(=O)C12CCC(C)(C(=O)O1)C2(C)C (centres undefined)	.	.	-8.0	.
COc1cc(NC(=O)c2ccccc2)cc(OC)c1	98.2	1.99	0.1	89.3
CCC(Sc1nc2n[nH]c(C)c2c(=N)n1-c1cccc(Cl)c1)C(=O)NCCOC (centres undefined)	51.1	1.97*	-7.3	59.4
S=C(N/N=C1\CCc2ccccc21)NC1CCCCC1	.	.	70.1*	.
O=C1c2ccccc2NC(c2ccc(-c3ccc(Br)cc3)o2)N1O (centres undefined)	3.4*	1.67	-0.1	4.5*
N#Cc1ccc(N/N=C/c2cn(-c3ccccc3)nc2-c2ccccc2)c([N+](=O)[O-])c1	1.0*	.	-3.2	1.8*
c1cncc(-c2nc(NCc3ccco3)c3ccccc3n2)c1	85.3	-0.031	-5.9	90.0
OCCC1CN(Cc2ccc3c(c2)CCO3)CCN1C1CCCC1 (centres undefined)	.	.	-12.2	.
Cc1cc(OCCOCCNC(C)C)cc(C)c1Cl	16.5	.	.	5.6*
CC(=O)Nc1cccc(-c2csc(Nc3ccccn3)n2)c1	30.3	2.52*	9.7	31.2
Cc1ccc(NC(=O)Cn2nnc(-c3ccccc3NC(=O)c3cccs3)n2)cc1	3.4*	0.226	9.6	4.0*
CS(=O)(=O)c1nc(-c2ccccc2)cc(-c2ccccc2)c1C#N	2.4*	0.51	0.5	1.9*
Cc1cccc2sc(NC(=O)c3ccc(NS(=O)(=O)c4cccs4)cc3)nc12	87.4	.	67.2*	90.6
Cc1ccccc1NC(=S)N(CCCN1CCOCC1)Cc1ccccn1	92.4	.	13.8	93.5
O=C(CNC(=O)c1ccc(S(=O)(=O)N2CCCC2)cc1)N/N=C/c1ccc(F)cc1	.	.	-5.8	.
O=C1C=C(Nc2ccc(Cl)cc2)CC(c2ccc(Cl)cc2)C1 (centres undefined)	43.8	-0.873	68.0*	60.1
CC1(C)c2[nH]c3ccccc3c2C[C@@H]2C(=O)N(Cc3ccccc3)C(=O)N21	.	0.492	.	.
SMILES	PTEN del growth	DAT uptake mod	WT yeast gro inh	HCT116 bCat-KO
COc1ccc(CCNC(=S)Nc2ccc(OC)cc2)cc1	71.5	.	7.5	72.1
COCCCNC(=O)c1cccs1	107.6	2.66*	-14.2	99.1
Cc1cc2nc(CCN(C(=S)NCC(C)C)C3CCCC3)[nH]c2cc1C	18.3	2.66*	.	12.2
O=C(NC(NC(=S)Nc1ccccc1)C(Cl)(Cl)Cl)c1cccc(Cl)c1 (centres undefined)	2.0*	-0.242	-11.0	2.6*
CCOC(=O)C(=CNc1cccc(C)c1C)C(=O)OCC	94.8	6.07*	14.0	96.4
Cc1cc(C)c(S(=O)(=O)N2CCC(C(=O)NCc3ccc(Cl)cc3Cl)CC2)c(C)c1	79.8	0.14	74.7*	74.8
Cc1ccc(S(=O)(=O)N2CCN(CC(=O)N(CC(C)C)c3c(N)n(CC(C)C)c(=O)[nH]c3=O)CC2)c(C)c1	80.5	.	-3.7	77.2
CC(=O)Nc1ccc(-c2csc(Nc3cc(C)ccn3)n2)cc1	.	.	37.9	.
Cc1ccc(C(=O)c2c(C)oc3c2C(=O)C(=O)c2ccccc2-3)cc1	1.1*	-0.0649	57.2	0.8*
Cc1ccc2nc(COc3ccc(Cl)cc3)cc(=O)n2c1	.	.	5.6	.
CCc1ccc(Sc2cc(C(=O)NCCN3CCOCC3)c3ccccc3n2)cc1	85.7	.	-3.4	84.6
Cc1cccc(C)c1Nc1nnc(SCC(=O)c2ccc3c(c2)NC(=O)CO3)s1	88.9	.	6.5	75.6
CCOC(=O)c1ccc(Nc2nc(C(=O)OCC)nc3ccccc23)cc1	97.9	-0.0541	5.3	91.7
COc1ccc(C2CC(c3cccs3)=NN2C(=O)CSc2nc3c(cnn3-c3ccccc3)c(=O)[nH]2)cc1 (centres undefined)	59.2	1.19	-11.4	82.0
C(=N\NC1=Nc2cccc3cccc1c23)/c1ccccn1	.	.	68.3*	.
Cc1cc(N=Cc2cc(Cl)ccc2O)no1	100.6	-0.449	58.3*	92.1
Cc1cc(C)c2nc(NNC(=O)c3ccc(S(=O)(=O)N4CCc5ccccc5C4)cc3)sc2c1	6.5	0.943	18.7	4.0*
CCCn1c(NCc2ccco2)nc2c1c(=O)n(C)c(=O)n2C	81.2	-0.233	-22.3	97.2
Cc1cc(C)c2sc(NNC(=O)c3ccc(S(=O)(=O)N4CCc5ccccc5C4)cc3)nc2c1	7.3	0.0305	-24.7	6.8
Cc1ccc(Nc2nc(NCC3CCCO3)nc(N)c2[N+](=O)[O-])cc1C (centres undefined)	81.2	.	-2.2	88.7
O=[N+]([O-])/C=C/c1c(OCc2ccccc2)ccc2ccccc12	2.5*	-0.256	76.7*	1.9*
CC1=C(C(=O)Nc2ccccc2C)C(c2ccc(C)o2)n2c(s/c(=C/c3ccccc3)c2=O)=N1 (centres undefined)	45.7	0.568	-2.6	1.1*
CSc1nc2ccccc2cc1/C=C(\C#N)c1ccc(Cl)c(Cl)c1	2.4*	-0.266	-6.2	1.9*
O=C1NC(=S)S/C1=C/c1ccc(N2CCOCC2)o1	85.0	.	23.2	84.0
O=C(/C(=C/c1ccc(Cl)cc1)c1nc2ccccc2[nH]1)c1ccccc1	0.8*	-0.506	2.5	1.2*
SMILES	PTEN del growth	DAT uptake mod	WT yeast gro inh	HCT116 bCat-KO
Cc1cc(N/N=C/c2c(O)ccc3ccccc23)nc(-c2ccccc2O)n1	4.1	.	1.1	2.9*
CCCCn1c(-c2cccs2)nc2nc3ccccc3nc21	58.9	0.644	2.8	61.0
Cc1nn(-c2ccccc2)c(C)c1NC(=O)c1ccc(S(=O)(=O)N2CCCC2)cc1	103.2	1.27	73.7*	101.6
CCCc1nc(SCc2ccc(Cl)cc2Cl)n[nH]1	95.8	-0.00317	17.2	89.0
COC(=O)C1=C(O)/C(=C\c2ccc(CNC(=O)C(=O)Nc3ccc(C)cc3)o2)N=C1C	38.5	0.307	75.8*	35.5
Oc1c(Br)cc(Br)cc1/C=N/c1nc2c(s1)CCCC2	99.3	2.66	10.2	98.1
CCCCC(=O)Nc1cccc(-c2nnc(-c3ccccc3)o2)c1	77.0	2.81*	2.1	83.6
O=C(N/N=C/c1ccc([N+](=O)[O-])s1)c1ccccc1Br	1.8*	-0.758	7.2	1.9*
Cc1ccccc1C(=O)N/N=C/c1ccc([N+](=O)[O-])s1	2.6*	-0.549	11.6	3.6*
Cc1nnnn1-c1ccc(CC(=O)O)cc1	.	.	-7.5	.
